Unmarked numbers belong to inactive results. A call without a number means that no potency is given here. Activity calls are given as the source filed them. Calls follow the shape of the dose curve; as a rule, active = well fitted curve in the direction sought with a large enough effect in the repeat runs; inconclusive = weak or mixed curves; inactive = flat fitted curve, though single readings scatter.
test: qHTS assay to test for compound auto fluorescence at 535 nm (green) in HEK293 cells (AID 720680); conditions: green autofluorescence 485/535 nm; series mostly up to 91.3 µM

SMILES	outcome	fluorescence, % of fluorescein
CC(=O)OC(C)(C)C	inactive	–
CC(C)(O)c1ccccc1	inactive	–
OCC(CO)(CO)COCC(CO)(CO)CO	inactive	–
C[C@H](O)C(=O)Nc1c(I)c(C(=O)NC(CO)CO)c(I)c(C(=O)NC(CO)CO)c1I	–	-0.048% [at 18.6 µM]
NCC[C@H](O)C(=O)N[C@@H]1C[C@H](N)[C@@H](O[C@H]2O[C@H](CN)[C@@H](O)[C@H](O)[C@H]2O)[C@H](O)[C@H]1O[C@H]1O[C@H](CO)[C@@H](O)[C@H](N)[C@H]1O	inactive	–
CCN1CCN(c2cc3c(cc2F)c(=O)c(C(=O)O)cn3C2CC2)CC1	inactive	–
CCCCCCCCCCCCCCC	inactive	–
C/C=C1\C(=O)C[C@H]2[C@@H]3CCC4=CC(=O)CC[C@]4(C)[C@H]3CC[C@]12C	inactive	–
c1cc(CN2CCCCC2)cc(OCCCNc2nc3ccccc3s2)c1	inactive	–
COc1ccc(NC(C)=O)cc1	inactive	–
CC(=O)c1ccc(C)cc1	inactive	–
COC(C(=O)O)c1ccccc1 (stereo unspecified)	inactive	–
COc1ccc(COC=O)cc1	inactive	–
CCCCC=O	inactive	–
C#CC(O)CCCCC (stereo unspecified)	inactive	–
COc1cc(CCC(C)=O)ccc1O	inactive	–
NC(=O)c1ncn([C@@H]2O[C@H](CO)[C@@H](O)[C@H]2O)c1O	inactive	–
NC(=S)Nc1cccc2ccccc12	–	0.198% [at 3.72 µM]
CC(=O)NC(Cc1ccccc1)C(=O)O (stereo unspecified)	inactive	–
CC(C)(O)Cc1ccccc1	inactive	–
Cc1ccccc1Br	inactive	–
CC12CCC(CC1=O)C2(C)C (stereo unspecified)	inactive	–
C=C(C)C1CC=C(C)C(O)C1 (stereo unspecified)	inactive	–
CC1CCN(CCCC(=O)c2ccc(F)cc2)CC1	inactive	–
C1CCCCCCCCCCC1	–	0.0284% [at 18.6 µM]
COC(=O)[C@H]1[C@H]2C[C@@H]3c4[nH]c5cc(OC)ccc5c4CCN3C[C@H]2C[C@@H](OC(=O)COc2ccc(OC)cc2)[C@@H]1OC	inactive	–
CC1=CC(=O)CCC1	inactive	–
CCCCC1CCCCC(=O)O1 (stereo unspecified)	inactive	–
CC1=CCC2C(C1)C2(C)C (stereo unspecified)	inactive	–

test: qHTS assay to test for compound auto fluorescence at 460 nm (blue) in HEK293 cell free culture (AID 720681); conditions: cell-free medium, autofluorescence 405/460 nm (blue); series mostly up to 91.3 µM
How it was run: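 Compounds were added to cell-free DMEM with 10% FBS and fluorescence read directly. The blue channel used 405 nm excitation and 460 nm emission, with triamterene as the reference fluorophore.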

SMILES	Potency	fluorescence, % of fluorescent control
CC(=O)OC(C)(C)C	inactive	–
CC(C)(O)c1ccccc1	inactive	–
OCC(CO)(CO)COCC(CO)(CO)CO	inactive	–
C[C@H](O)C(=O)Nc1c(I)c(C(=O)NC(CO)CO)c(I)c(C(=O)NC(CO)CO)c1I	–	-0.108% [at 18.6 µM]
CSc1ccc(C=O)cc1	inactive	–
NCC[C@H](O)C(=O)N[C@@H]1C[C@H](N)[C@@H](O[C@H]2O[C@H](CN)[C@@H](O)[C@H](O)[C@H]2O)[C@H](O)[C@H]1O[C@H]1O[C@H](CO)[C@@H](O)[C@H](N)[C@H]1O	inactive	–
CCN1CCN(c2cc3c(cc2F)c(=O)c(C(=O)O)cn3C2CC2)CC1	inactive	–
CCCCCCCCCCCCCCC	inactive	–
C/C=C1\C(=O)C[C@H]2[C@@H]3CCC4=CC(=O)CC[C@]4(C)[C@H]3CC[C@]12C	inactive	–
c1cc(CN2CCCCC2)cc(OCCCNc2nc3ccccc3s2)c1	inactive	–
CC(C)(C)N(CCO)CCO	inactive	–
COc1cc(C)cc(O)c1	inactive	–
COc1ccc(NC(C)=O)cc1	inactive	–
CC(=O)c1ccc(C)cc1	inactive	–
COC(C(=O)O)c1ccccc1 (stereo unspecified)	inactive	–
COc1ccc(COC=O)cc1	inactive	–

SMILES	Potency	fluorescence, % of fluorescent control
CCCCC=O	inactive	–
C#CC(O)CCCCC (stereo unspecified)	inactive	–
COc1cc(CCC(C)=O)ccc1O	inactive	–
NC(N)=NS(=O)(=O)c1ccc(N)cc1	–	-0.0354% [at 18.6 µM]
NC(=O)c1ncn([C@@H]2O[C@H](CO)[C@@H](O)[C@H]2O)c1O	inactive	–
NC(=S)Nc1cccc2ccccc12	–	-0.0083% [at 3.72 µM]
CC(=O)NC(Cc1ccccc1)C(=O)O (stereo unspecified)	inactive	–
CC(C)(O)Cc1ccccc1	inactive	–
Cc1ccccc1Br	inactive	–
CC12CCC(CC1=O)C2(C)C (stereo unspecified)	inactive	–
C=C(C)C1CC=C(C)C(O)C1 (stereo unspecified)	inactive	–
CC1CCN(CCCC(=O)c2ccc(F)cc2)CC1	inactive	–
C1CCCCCCCCCCC1	–	-0.122% [at 18.6 µM]
COC(=O)[C@H]1[C@H]2C[C@@H]3c4[nH]c5cc(OC)ccc5c4CCN3C[C@H]2C[C@@H](OC(=O)COc2ccc(OC)cc2)[C@@H]1OC	inactive	–
CC1=CC(=O)CCC1	inactive	–
CCOC(=O)[C@H](CCc1ccccc1)N[C@@H](C)C(=O)N1CCC[C@H]1C(=O)O	inactive	–
